PubChem BioAssay (NCI)
Compounds without any hit were thinned out: in the full panel of roughly 79,000, 15% have a hit. Values without a mark were called inactive. Active and inactive are the calls of the source. Cut-off read from the data, not from the text of the source: active = growth inhibition above about 70%; inactive = the rest.

Assays:
[1] = NCI Yeast Anticancer Drug Screen. Data for the rad50 strain (AID 155);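 note: 0% = growth of vehicle-only cultures of the same strain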; conditions: S. cerevisiae rad50 strain growth inhibition, stronger effect = higher value; at 50.0 µM unless noted
In short: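 Vehicle-treated cultures provide the reference for the growth inhibition reported for compound-exposed, repair-deficient yeast.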

[2] = NCI Yeast Anticancer Drug Screen. Data for the mec2-1 strain (AID 157); conditions: S. cerevisiae mec2-1 strain, stronger effect = higher value; at 50.0 µM unless noted
In short: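 Strain: mec2-1 (DNA repair/cell cycle alteration). Compound exposure, then growth measured; inhibition expressed relative to vehicle.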

[3] = NCI Yeast Anticancer Drug Screen. Data for the sgs1 mgt1 strain (AID 161);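 note: 0% = growth of cultures given vehicle only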; conditions: S. cerevisiae sgs1 mgt1 strain, stronger effect = higher value; at 50.0 µM unless noted
In short: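 Mutant yeast exposed to compound; growth scored against vehicle-only wells.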

[4] = NCI Yeast Anticancer Drug Screen. Data for the cln2 rad14 strain (AID 165);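 note: 0% = growth equal to vehicle treated cultures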; conditions: S. cerevisiae cln2 rad14 strain, stronger effect = higher value; at 50.0 µM unless noted
In short: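 Compounds are applied to the cln2 rad14 yeast strain, and growth is then compared with that of vehicle-treated cultures to give inhibition.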

[5] = NCI Yeast Anticancer Drug Screen. Data for the bub3 strain (AID 167); conditions: S. cerevisiae bub3 mutant strain, stronger effect = higher value; at 50.0 µM unless noted
In short: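 Mutant yeast screening strain plus compound; vehicle-treated cultures serve as the 0% inhibition reference.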

[6] = NCI Yeast Anticancer Drug Screen. Data for the mlh1 rad18 strain (AID 175); conditions: S. cerevisiae mlh1 rad18 strain growth inhibition, stronger effect = higher value; at 50.0 µM unless noted
In short: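 Read-out is yeast growth inhibition, calculated against vehicle-only controls. The compound was applied to a strain engineered with DNA damage repair alterations.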

| SMILES | growth inhibition [1] [%] | growth inhibition [2] | growth inhibition [3] | growth inhibition [4] [%] | growth inhibition [5] | growth inhibition [6] |
| --- | --- | --- | --- | --- | --- | --- |
| CCOC(=O)NC(=O)c1cn(CCOCCOC(=O)NCCCCCCNC(=O)OCCOCCn2cc(C(=O)NC(=O)OCC)c(=O)[nH]c2=O)c(=O)[nH]c1=O | 5.05 | 24.2% | 25.6% | 20.1 | -6.9% | 29.6% |
| O=C(Nc1nncs1)c1cnccn1 | -1.85 | -6.3% | 14.2% | -3.15 | 11.3% | -71.5% |
| CC1=NC(=Cc2cc(Br)cc(Br)c2)C(=O)N1n1c(-c2ccccc2)nc2ccccc2c1=O | -13.2 | -15.8% | -1.65% | 0.95 | -24.7% | 2.7% |
| Cc1ccc2ccc3ccccc3c2c1 | 46 | 1.45% | 9.2% | 20.4 | 17.9% | 26.2% |
| CC(C)/C(Cl)=N/OC(=O)Nc1ccc(F)c(Cl)c1 | 37.4 | 35.3% | 89.3% (active) | -1.3 | 60.8% | -36.8% |
| Cc1cccc(NC(=O)Nc2ccccc2F)n1 | -2.7 | 5.65% | -8.95% | -26.9 | -6.95% | -12.1% |
| CN(C)CCN1CC2Cc3ccccc3C1c1ccccc12 (stereo not given) | 24.1 | -6.5% | -3.5% | 28.9 | 43.4% | 9.1% |
| CON1C(=O)C(c2ccccc2)c2ccccc21 (stereo not given) | 58 | 22.6% | 47.8% | 3.1 | 10.7% | 6.65% |
| COc1ccccc1/C=C\C#N | -9.2 | -6.1% | -6.45% | -28 | -29.2% | -13.4% |
| CCCCCCCCCCCC(O)C(C)(C)C (stereo not given) | 23.7 | 10.1% | -12.6% | -39.2 | 11.9% | 10.3% |
| O=C(Nc1ccc2c(c1)Cc1c(F)cccc1-2)C(F)(F)F | -4.8 | -16.4% | -3.95% | -7.95 | 9.45% | 11.2% |
| O=C1CC(Br)C(c2ccccc2)(c2ccccc2)O1 (stereo not given) | 32.2 | 9.4% | 33.6% | 46.3 | 14.2% | 32% |
| CN=c1ss/c(=N\C(=S)N(C)C)n1C1CCCCC1 | -9.6 | -0.55% | 14% | 13.1 | 0% | 21.2% |
| CC12CC(O)C3C(CCC4CC(O)CCC43C)C1CCC2C(=O)CO (stereo not given) | 13.6 | 14.2% | 7.3% | 13.2 | 12.1% | 10.4% |
| Cc1[nH]c(N)nc(=S)c1CCCNc1ccccc1 | 6.45 | 2.1% | 6.8% | -9.15 | -32.3% | 26.2% |
| Cc1cccc(CO)c1NC(=O)NCCCl | -0.4 | -12.2% | -4.55% | -32.2 | -17.9% | 3.25% |
| CC1=Nc2ccccc2C12C(c1ccccc1)C(c1ccccc1)C(=O)N1c3ccccc3CC12 (stereo not given) | -2.25 | -16.4% | -33.6% | 20.1 | -14.3% | -1.65% |
| S=C1NCN2CCN(CC2)CNC(=S)C(=S)NCN2CCN(CC2)CNC1=S | 39.2 | 40.6% | 13% | 55.8 | 48.9% | 57.6% |
| O=C(O)c1ccccc1S(=O)Cc1ccc(Br)cc1 (stereo not given) | -10.6 | -10.6% | -23.1% | -6.1 | -0.3% | 3.5% |
| CCCN=C(N)C(C)=O | 5.85 | -4.9% | -11.1% | 4.85 | 15.2% | 2.1% |
| O=c1c2cccnc2nc2ccc3c[nH][nH]c3c12 | -23.8 | -24.6% | -0.55% | -14.6 | -18.3% | 8.65% |
| COc1cc2c(cc1OC)C(=O)/C(=C/c1cc(OC)c(OC)c(OC)c1)C2 | -33.8 | -35.5% | -69.8% | -38.6 | -12.8% | -69% |
| C=CCOC(=O)C(C)OC(=O)CCC(=O)OC(C)C(=O)OCC=C (stereo not given) | 5.35 | 4.3% | 4.35% | 3.95 | 6.15% | 4.85% |

| SMILES | growth inhibition [1] [%] | growth inhibition [2] | growth inhibition [3] | growth inhibition [4] [%] | growth inhibition [5] | growth inhibition [6] |
| --- | --- | --- | --- | --- | --- | --- |
| COC1OC(CO)C(O)C(O)C1OS(=O)(=O)c1ccc(C)cc1 (stereo not given) | 5.7 | -3% | -10.1% | 1.75 | -1.85% | -13.2% |
| OC12c3ccccc3C1CCCCCCCCCC21OCCCO1 (stereo not given) | -2.65 | -19.8% | -42.6% | 6.4 | -30.4% | -23.6% |
| COc1cc(OC)c(/C=N/N=C(\N)NO)c(OC)c1 | -8.95 | 12.2% | -0.7% | 9.65 | -1.15% | -9.75% |
| NC(N)=NS(=O)(=O)c1ccc(NCc2c3ccccc3nc3ccccc23)cc1 | 41.2 | 26.9% | 38.4% | 6.75 | 46.5% | 38.1% |
| CCOc1ccccc1/C=C1\N=C(c2ccc([N+](=O)[O-])cc2)OC1=O | 22.5 | 21.2% | 38.7% | 25.5 | 30.1% | 31% |
| CN1c2ccccc2N(C)C23N(C)c4ccccc4N(C)C12N(C)c1ccccc1N3C (stereo not given) | -33 | 1.8% | -67.4% | 18.7 | -22.1% | -20.9% |
| O=S(=O)(Cl)c1ccc(Cl)cc1 | -4.6 | 13.1% | 6.8% | 1.5 | -16.6% | -7.25% |
| O=C(O)CNOCN1C(=O)c2ccccc2C1=O | 11.6 | -1.25% | 13.3% | -21.6 | -16% | 14.4% |
| Cc1ccc(S(=O)(=O)/C=C(/SC#N)C2CCCCC2)cc1 | 32.5 | 90.6% (active) | 69.5% | 17.9 | 83.1% (active) | 79.7% (active) |
| C=CCOC(=O)c1ccccc1 | 11.3 | 6.5% | 2.55% | 11.4 | -9.55% | -16.6% |
| OCC(O)C1OC(O)C(O)C(O)C1O (stereo not given) | 1.45 | -7.75% | -32.2% | -49.4 | -6.75% | 10.4% |
| O=C1CSC(c2ccc(F)cc2F)N1c1nncs1 (stereo not given) | 13.4 | -3.7% | 22.8% | -35.2 | -23.8% | 24.2% |
| O=C(/C(=C/c1ccccc1)c1ccccc1)N1c2ccccc2CC1c1c[nH]c2ccccc12 (stereo not given) | 17.4 | 15.2% | -10.9% | 19.1 | 3.3% | 23.8% |
| C=CCC(O)c1ccccc1OC (stereo not given) | 9.75 | 9.25% | 20.8% | 5.15 | -5.9% | 7.95% |
| CC1(C)OCC[C@@H]1[Si](C)(C)C | 17.6 | 21.6% | 14.2% | 2.8 | -3.45% | -19.6% |
| CN(N=O)C(=O)NCCCCCNC(=O)N(C)N=O | 7.6 | 12.8% | 14.1% | -132 | 10.5% | -4.85% |
| CCN(CCOC)C(C)=O | 2.15 | 2.25% | 17.6% | -1.75 | -0.45% | -3.05% |
| CCNc1cc(Cl)c(C(=O)O)cc1[N+](=O)[O-] | -8.8 | 20.9% | 15.3% | -22.7 | -8.75% | -8.65% |
| N#C/C(=C/NC(N)=S)C(N)=O | -25.6 | 10.3% | -16.4% | 14.6 | -27.1% | 20.7% |
| COCNC(=S)c1ccc(C(N)=O)nc1C(=O)NC(C)(C)C | 15.8 | 0.4% | 5.6% | -3.3 | -5.8% | 30.6% |
| CCCCNC(=S)Nn1c(-c2ccccc2)nc2ccccc2c1=O | 18.6 | -43% | -20.8% | -37.5 | -31.9% | 0.9% |
| O=C1NCCCC1C(=O)Nc1cccc2c1NCCC2 (stereo not given) | -10.2 | -40.4% | 0.95% | -1.45 | 39.6% | -32.4% |
